Bioassay records as filed in PubChem.
Rows were chosen to be rich in hits. Some 2% of all compounds tested hit in one or more screens of this group.
LGR2 antag: inhibitors of bursicon-induced Drosophila LGR2 receptor cAMP signaling; HEK293 LGR2, CRE-luciferase, bursicon-stimulated, 4 h; inhibition, % at 9.99 µM; actives 0.35% (n = 380,000); AID 720647;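 active = drop in luminescence signal, shown as inhibition above about 50% in the replicate tests, limit read from the data, passing the limit was not always enough; inconclusive = probably only some replicates passing the limit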;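 note: agonist challenge used bursicon conditioned medium at about half maximal strength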
EWS-Fli inh: blocks EWS/Fli oncoprotein-driven transcription. A673 NR0B1-luciferase reporter, viability-normalised. inhibition, % at 12.6 µM. actives 0.67% (n = 350,000). AID 651661;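 active = mean inhibition of at least 50% after viability correction, with every replicate also passing that limit; inconclusive = mean reaches 50% but only one of two replicates passes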;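 note: firefly luciferase signal divided by Alamar Blue viability fluorescence both relative to DMSO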
Shn3 inh set2: reduces Shn3 3'UTR luciferase signal in osteoblasts; Clone20 osteoblast Shn3 3'UTR firefly luciferase, 24 h; inhibition, % at 12.5 µM; actives 0.52% (n = 360,000);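 active = mean inhibition of at least 75% with every replicate also reaching 75%; inconclusive = mean inhibition at least 75% but some replicate below; inactive = mean inhibition below 75%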;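 note: 0% = median of neutral control wells and 100% = pilot-screen positive control compound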
CF NFkB block: blocks PAF-induced NF-kB reporter in cystic fibrosis cells | inhibition, % at 5 µM | KKLEB NF-kB-GFP reporter, GFP fluorescence overnight | actives 0.86% (n = 360,000) | AID 588850;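 active = at least 50% inhibition at 5 µM, scaled per plate between neutral and stimulator controls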;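 note: PAF is a Pseudomonas aeruginosa culture filtrate used as stimulus; plate controls were PAF-stimulated DMSO wells for no effect and unstimulated DMSO wells for full effect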
KKLEB cytotox: CF airway cell cytotoxicity counter-screen. KKLEB CF airway cells viability, ATPlite luminescence, overnight; hits give low values; cells stimulated with P. aeruginosa culture filtrate. activity change (cytotoxicity), % at 5 µM. actives 0.36% (n = 360,000);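 active = corrected activity change at or below -50% at 5 µM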
PAX8 reporter: lowers PAX8-driven luciferase in RMG-I cells; RMG-I TPO-luciferase reporter, SteadyGlo, 24 h; actives 1.2% (n = 360,000); inhibition, % at 12.6 µM;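 active = mean replicate inhibition at least 60% with every replicate also reaching 60%; inconclusive = only one of the two criteria is met; inactive = mean below 60% and not all replicates reaching 60%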;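 note: luciferase light reporting Pax8 driven TPO promoter activity; plate controls were median of neutral control wells for no effect and mitoxantrone controls for full effect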
* = called active by the depositor; ! = not confirmed by another sample.

For CCCC(=O)Nc1ccc2c(c1)OC[C@@H](C)N(Cc1ccccc1C(=O)O)C[C@@H](C)[C@H](OC)CN(C)C2=O the results were LGR2 antag 23, EWS-Fli inh 4 and PAX8 reporter 2.
For COc1ccc(C#Cc2ccc3c(c2)O[C@H](CN(C)C(=O)c2ccccn2)[C@H](C)CN([C@@H](C)CO)S3(=O)=O)cc1 the results were LGR2 antag 0, EWS-Fli inh 1 and PAX8 reporter 14.
For COc1cc(C=C2C(=O)C=CC2=O)ccc1O the results were LGR2 antag 10, EWS-Fli inh 46 and PAX8 reporter 106*.
COc1ccccc1S(=O)(=O)N(C)C[C@@H]1Oc2cc(C#CCC3CCCC3)ccc2S(=O)(=O)N([C@@H](C)CO)C[C@@H]1C was read as LGR2 antag 6, EWS-Fli inh 10 and PAX8 reporter 76*.
`CC(=O)Oc1ccc(C(=O)Cc2ccc3ccccc3n2)c(O)c1C` gave LGR2 antag -22, EWS-Fli inh 55*, Shn3 inh set2 -86, CF NFkB block -26, KKLEB cytotox 11 and PAX8 reporter -95.
Screening C#Cc1ccc([C@H]2C=C(C(=O)Nc3ccccc3)O[C@@H](OCCCCO)C2)cc1 returned EWS-Fli inh -36 and PAX8 reporter -20.
For O=C1c2ccccc2C(=O)N1CCSc1ncn[nH]1 the results were Shn3 inh set2 5, CF NFkB block 11, KKLEB cytotox -5 and PAX8 reporter -5.
Screening COc1cc(OC)cc(C2=Cc3ccccc3C(CC(C)=O)N2c2ccc(-c3cccs3)cc2)c1 (stereo unspecified) returned LGR2 antag 2, EWS-Fli inh 3 and PAX8 reporter 70*.
`Cc1ccc(S(=O)(=O)Nc2cccc3c2O[C@H](CN(C)C(=O)Nc2cccc4ccccc24)[C@@H](C)CN([C@H](C)CO)C3=O)cc1` gave LGR2 antag -3, EWS-Fli inh -28 and PAX8 reporter 20.
For C[C@@H]1CCCCO[C@H](CN(C)S(=O)(=O)c2ccc(Cl)cc2)[C@H](C)CN([C@@H](C)CO)C(=O)c2cc(NC(=O)NC3CCCCC3)ccc2O1 the results were LGR2 antag 22, EWS-Fli inh 6 and PAX8 reporter 63*.
For CC(C)c1ccc(NC(=O)Nc2nc(C(N)C(C)C)cs2)cc1 (stereo unspecified) the results were LGR2 antag 9, EWS-Fli inh 28, Shn3 inh set2 14, CF NFkB block 8, KKLEB cytotox -13 and PAX8 reporter 43.
`COCCOc1nc2c(c(=O)n(C)c(=O)n2C)n1Cc1cccc(OC)c1` gave Shn3 inh set2 87*, CF NFkB block 6 and KKLEB cytotox 8.
Screening Cc1ccc(/C=C/c2nc3ccccc3c(=O)[nH]2)cc1 returned LGR2 antag 84*, EWS-Fli inh 70*, Shn3 inh set2 10, CF NFkB block -3, KKLEB cytotox -69* and PAX8 reporter -1.
For C[C@@H]1CN([C@H](C)CO)C(=O)Cc2cc(NC(=O)C3CC3)ccc2O[C@H]1CN(C)Cc1ccc(-c2ccccc2)cc1 the results were LGR2 antag -8, EWS-Fli inh -3 and PAX8 reporter 23.
COc1ccc(/C=N/Nc2ccc(C(=O)O)cc2)c(OC)c1OC was read as LGR2 antag -31, EWS-Fli inh -74, Shn3 inh set2 -37, CF NFkB block 0, KKLEB cytotox -4 and PAX8 reporter -89.
Cc1ccc(S(=O)(=O)N(C)C[C@H]2OCCCC[C@H](C)Oc3ccc(N(C)C)cc3C(=O)N([C@H](C)CO)C[C@H]2C)cc1 was read as LGR2 antag -3, EWS-Fli inh -10 and PAX8 reporter 20.
`O=C(CCS(=O)(=O)c1ccccc1)Nc1ncc([N+](=O)[O-])s1` gave LGR2 antag 0, EWS-Fli inh -9, Shn3 inh set2 -5, CF NFkB block 10, KKLEB cytotox -1 and PAX8 reporter 78*.
For Cc1nnc(N/N=C/c2cccc(C(F)(F)F)c2)n1N the results were LGR2 antag -2, EWS-Fli inh -2, Shn3 inh set2 -24, CF NFkB block 5, KKLEB cytotox 2 and PAX8 reporter 108*.
For CC(=O)N1[C@H](CO)[C@@H](c2ccc(-c3cccc(F)c3)cc2)[C@H]1CNC(=O)C1CC1 the results were LGR2 antag 8, EWS-Fli inh 3 and PAX8 reporter 13.
Screening C[C@@H]1CCCCO[C@H](CN(C)Cc2ccc(Cl)c(Cl)c2)[C@H](C)CN([C@@H](C)CO)C(=O)c2cc(NC(=O)Nc3ccccc3)ccc2O1 returned LGR2 antag 6, EWS-Fli inh 8 and PAX8 reporter 82*.
`Cn1cccc1/C=C1\SC(=Nc2ccccc2)NC1=O` gave LGR2 antag -63, EWS-Fli inh 40, Shn3 inh set2 -103, CF NFkB block 12, KKLEB cytotox 4 and PAX8 reporter -25.
Screening O=C(Nc1ccccc1)N1CCCCN2[C@H](CO)[C@H](c3ccc(C#Cc4ccccc4)cc3)[C@H]2C1 returned LGR2 antag -1, EWS-Fli inh 63* and PAX8 reporter 109*.
For N=c1c2c(n(Cc3ccc(F)cc3)c3c1CCC3)CCCC2 the results were LGR2 antag -8, EWS-Fli inh 28, Shn3 inh set2 52, CF NFkB block -7, KKLEB cytotox 10 and PAX8 reporter 69*.
For C[C@@H]1CCCCO[C@@H](CN(C)Cc2ccc3c(c2)OCO3)[C@@H](C)CN([C@@H](C)CO)C(=O)c2cc(NS(=O)(=O)c3ccc(Cl)cc3)ccc2O1 the results were LGR2 antag 3, EWS-Fli inh 69*! and PAX8 reporter 51.
For N#C[C@H]1[C@@H](c2ccc(C#CC3CCCCC3)cc2)[C@@H](CO)N1S(=O)(=O)c1ccccc1 the results were LGR2 antag 8, EWS-Fli inh 30 and PAX8 reporter 79*.
C[C@H](CO)N1C[C@H](C)[C@@H](CN(C)S(C)(=O)=O)OCCCC[C@H](C)Oc2ccc(NS(C)(=O)=O)cc2C1=O was read as LGR2 antag 21, EWS-Fli inh -14 and PAX8 reporter -19.
